In all, about 2,400 compounds went through this assay and fewer than 10 were called active. No rule for the calls is given here. These entries were drawn from the full list.
target: Rac GTPase-activating protein 1 (Homo sapiens) (UniProt Q9H0H5); test: MgcRacGAP inhibitors via phosphate release, confirmation, orthogonal assay, biochemical, inorganic phosphate detection, Rac1 (AID 652142); details: MgcRacGAP/Rac1F28L GTP hydrolysis, Biomol green phosphate; stronger effect = higher value; concentration not given here
Sequence (Q9H0H5 whole entry, looked up): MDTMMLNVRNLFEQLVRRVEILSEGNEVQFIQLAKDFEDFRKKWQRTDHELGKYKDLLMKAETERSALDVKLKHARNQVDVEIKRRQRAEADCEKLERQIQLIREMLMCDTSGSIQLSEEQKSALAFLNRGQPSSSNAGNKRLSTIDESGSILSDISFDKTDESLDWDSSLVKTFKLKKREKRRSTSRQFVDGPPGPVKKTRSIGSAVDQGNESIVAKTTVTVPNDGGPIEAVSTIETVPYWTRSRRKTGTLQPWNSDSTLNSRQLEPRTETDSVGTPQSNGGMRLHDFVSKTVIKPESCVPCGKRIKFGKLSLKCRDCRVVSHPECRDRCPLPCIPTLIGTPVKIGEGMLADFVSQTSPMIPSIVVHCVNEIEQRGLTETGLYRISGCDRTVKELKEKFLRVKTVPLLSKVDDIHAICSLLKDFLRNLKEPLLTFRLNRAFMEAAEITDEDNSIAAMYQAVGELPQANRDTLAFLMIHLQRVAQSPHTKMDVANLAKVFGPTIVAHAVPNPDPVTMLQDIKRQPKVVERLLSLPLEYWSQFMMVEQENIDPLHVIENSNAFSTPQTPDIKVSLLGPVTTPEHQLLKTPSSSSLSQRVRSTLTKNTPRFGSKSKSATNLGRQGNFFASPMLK

inhibition, inactive:
Cc1nn2cc(-c3ccc(N)cc3)nc2s1 22.3%, Oc1ccc(/C=N/Nc2ccnc3cc(Cl)ccc23)cc1O 4.55%, Oc1ccc(/C=N\Nc2cc(N3CCOCC3)nc(N3CCOCC3)n2)c(O)c1 21.8%, Nc1ccc(N2CCCC2)c(S(=O)(=O)Nc2cccc(C(F)(F)F)c2)c1 29.9%, Cc1ccc(-c2cc(C(=O)N3CCN(c4ccc(O)cc4)CC3)c3ccccc3n2)cc1 23.8%, O=C(/C=C/Nc1ccc(Nc2ccccc2)cc1)c1cccs1 19.5%, C/C(=N\NC(=O)c1cccc(N/N=C(\C)c2cc(O)ccc2O)c1)c1cc(O)ccc1O 28.1%, Cc1ccc(CN2CCN(Cc3ccccc3C(F)(F)F)CC2)cc1 17.2%, CCOC(=O)C1=C(COC(=O)/C=C/c2ccc(O)c(OC)c2)NC(=O)NC1C (stereo not given) 11.2%, COc1cc(/C=C/C(=O)OCC(=O)N2CC3(C)CC2CC(C)(C)C3)ccc1O (stereo not given) 33.5%, COc1ccc(S(=O)(=O)/N=C2\C=C(Nc3ccc(O)cc3)C(=O)c3ccccc32)cc1 13.5%, CCn1c(=S)[nH]c2sc3c(c2c1=O)CCCC3 10.8%, CCc1ccc(O)c(N=Cc2cccc(C)c2O)c1 23.4%, N=C(N)c1ccc(N=Nc2c(O)ccc3c2[nH]c2ccccc23)cc1 62.4%, CCc1ccc(O)c(N=Cc2ccccc2O)c1 33.5%, CN(C)c1ccc(C=c2c3cc(O)ccc3n3c2cc(-c2ccccc2)[n+]3C)cc1 83.7%, Oc1ccc(/C=N/Nc2cc(N3CCOCC3)nc(N3CCOCC3)n2)cc1 25.9%, Oc1ccc(/C=N/Nc2ccc(C(F)(F)F)cn2)c(O)c1 19.4%, O=S(=O)(O)c1cc(O)c(N=Nc2ccc(O)cc2O)c2ccccc12 24.4%, Oc1ccc(-c2[nH]ncc2-c2ccc(Cl)cc2)c(O)c1 26.7%, CN(C)c1ccc2c(c1)C(=NO)c1ccccc1-2 19.4%, O=C(NCc1ccco1)c1sc(=S)n2c1[nH]c(=O)c1ccccc12 31.8%, CCN(CC)c1ccc(Nc2nc(Cl)ncc2Br)cc1 33.2%, CCOc1cc(/C=N/NC(=O)CN2CCCCC2)ccc1O 30.3%, CN(c1ccc(O)cc1)c1nc(-c2ccccc2)cs1 23.3%, COc1cc(/C=N/Nc2nc3ccccc3[nH]2)ccc1O 12.2%, CCN(c1ccccc1)S(=O)(=O)c1ccc(N2CCN(c3ccc(O)cc3)CC2)nc1 27.7%, CCOc1cc(/C=N/NC(=O)CCCC(=O)NC2CCCCC2)ccc1O 20.5%, Cc1cc(-c2ccccc2)nc(N/N=C/c2ccc(O)cc2O)n1 20.5%, Cc1c(C(=O)N/N=C/c2ccc(O)c(Br)c2)sc(N)c1C#N 31.3%, Nc1ccc2nc(C3CCCCC3)[nH]c2c1 28.4%, COc1cc(/C=N/NC(=S)NC2CC3CCC2C3)ccc1O (stereo not given) -0.0456%, COc1cc2c(cc1NC(=O)C(Cl)Cl)-c1ccc(NC(=O)C(Cl)Cl)cc1C2 13.1%, CSc1nc(/C=C2\C=Nc3ccccc32)c(O)n1C 7.92%, Cn1c(-c2ccc(Cl)cc2)cnc1NCc1cc2c(cc1[N+](=O)[O-])OCO2 22.1%, C=CCn1c(SCC(=O)c2ccc(O)c(O)c2)nnc1-c1cccc(Cl)c1 29.9%, CN(Cc1ccccc1)Cc1c(O)ccc2ccccc12 23.9%, COc1cc(/C=N/NC(=O)CN(Cc2ccccc2)S(=O)(=O)c2ccc3c(c2)OCCO3)ccc1O -2.68%, COc1cccc(CNc2ccc3[nH]c(=O)[nH]c3c2)c1OCc1ccccc1Cl -0.282%, Cc1ccccc1C(OCC(O)CN1CCN(CCO)CC1)c1ccccc1 (stereo not given) 29.2%, CCN1CCN(CCOc2ccc(Br)cc2C)CC1 23.2%, COc1cc(/C=N/NC(=O)NC23CC4CC(CC(C4)C2)C3)ccc1O 35.9%, O=c1c2ccccc2sn1-c1ccc(Cl)cc1 75%, CC[n+]1ccc(/C=C/c2ccc(N(C)C)cc2)c2ccccc21 31.5%, COc1cc(/C=N/NC(=O)c2nnn(-c3nonc3N)c2C(C)C)ccc1O 15.1%, CN1CCN(/N=C/c2nc(-c3ccccc3)n3ccccc23)CC1 30.1%, CC(=O)N1CCN(c2ccc(Nc3ncnc4c3oc3ccccc34)cc2)CC1 8.13%, CCOc1cc(/C=N/NC(=O)c2ccccc2-n2cccc2)ccc1O 30.4%, CN(C)c1ccc(N=C/C=C2\N(C)c3ccccc3C2(C)C)cc1 22.7%, COc1cc(/C=N/NC(=O)c2ccc(-n3cccc3)cc2)ccc1O 12.4%, COc1cc(/C=N/NC(=O)C2(O)c3ccccc3-c3ccccc32)ccc1O 25.6%, COc1ccc(Oc2cn[nH]c2-c2ccc(O)cc2O)cc1 17.2%, Cc1cc(-c2ccccc2)nc(N/N=C/c2ccc(N(C)C)cc2)n1 23.8%, COc1cc(-c2nc3ccc(C)cn3c2Nc2ccc3c(c2)OCCO3)ccc1O 21.3%, CCOC(=O)c1cc(NCc2cccs2)ccc1N1CCOCC1 30.4%, O=C(N/N=C/c1ccc(O)cc1)Nc1cccc2nsnc12 33.1%, CC(=O)Nc1ccc(Oc2nc(-c3ccccn3)nc3ccccc23)cc1 26%, CCCS(=O)(=O)N1CCN(CC2CC3C=CC2C3)CC1 (stereo not given) 10.6%, O=c1c2ccccc2sn1-c1ccc(Cl)cc1Cl 79.5%, O=[N+]([O-])c1cccc(/C=N/n2c(-c3cccnc3)n[nH]c2=S)c1 32.9%, C=CCn1c(N/N=C/c2ccc(O)cc2)nc2ccccc2c1=O 18.4%, COc1cc(CCNC2=CC(=O)c3ncccc3C2=O)ccc1O 23.7%, C/C(=N\Nc1ccc(S(=O)(=O)N2CCCCC2)cn1)c1ccc(O)cc1 27.3%, COc1ccccc1N=NNc1ccccc1OC 28.7%, CC(C)(C)N1C(=O)c2ccc(C(=O)Nc3ccc(O)cc3)cc2C1=O 24.3%, Cn1c(-c2ccc3c(c2)OCO3)cnc1NCc1ccccc1Cl 27.7%, COc1cccc(Nc2nc(-c3ccc(O)cc3)cs2)c1 31.8%, C=CCn1c(=O)/c(=C/c2ccc(O)cc2)s/c1=C(/C#N)c1nnc2n1CCCCC2 18.2%, COc1ccc(CNc2ncc(-c3ccc(F)cc3)n2C)c2ccccc12 17.2%, CCOC(=O)/C(C#N)=C\c1c(OCC)n(CC)c2ccccc12 19.7%, Cc1cccc(C)c1OCCCCN1CCNCC1 32%, CC1(C)OC(=O)C(=NNc2ccc(O)cc2)C(=O)O1 20.7%, CCN(CC)S(=O)(=O)c1cccc(NC(=O)CNC2CCCCCC2)c1 31%, C#CCOCCOCCOCCNc1nc(N2CCN(C(=O)[C@H](CCCCN)n3cc([C@@H](N)CC(C)C)nn3)CC2)nc(N2CCN(C(=O)[C@H](CCCCN)n3cc([C@@H](N)CC(C)C)nn3)CC2)n1 39.7%, COc1cc(/C=C2\SC(=Nc3c(C)n(C)n(-c4ccccc4)c3=O)NC2=O)ccc1O 22.8%, Nc1ccc2nc(-c3ccccc3)[nH]c2c1 26.8%, Oc1ccc(Cl)cc1C=Nc1ccc2c3c(cccc13)CC2 29.6%, Nc1ccc(-c2nc3ccc(N)cc3s2)cc1 22.9%, COc1cc2[nH]c(=S)nc(NCCc3ccc(S(N)(=O)=O)cc3)c2cc1OC 17.7%, Cc1c(O)ccc(/C(Cc2ccc3ccccc3n2)=N\O)c1O 25.3%, Oc1ccc(/C=N/Nc2cc(N3CCOCC3)nc(N3CCOCC3)n2)cc1O 7.37%, Cc1ccccc1-c1ccc(Nc2ccc(N3CCOCC3)cc2)nn1 33.6%, CC1=NN(c2ccccc2)C(=O)/C1=C/C=C/C=C/N(C)C 21.7%, Cc1ccc(C2C=NN(c3ccccc3)C2=O)cc1 (stereo not given) -3.99%, S=c1[nH]c2ccccc2n2c(=S)[nH]nc12 23.8%, O=C1CCCC/C1=C\Nc1ccc(O)cc1 30.3%, O=C(Nc1ccccc1C(=O)N/N=C/c1ccc(O)cc1)c1ccccc1 25.8%, Cc1ccc(Nc2n[nH]c(=S)s2)cc1 23.2%, C#CCOCCOCCOCCNc1nc(N2CCN(C(=O)[C@H](CCCCN)n3cc([C@@H](N)C(C)CC)nn3)CC2)nc(N2CCN(C(=O)[C@H](Cc3cc4ccccc4[nH]3)n3cc([C@@H](N)C(C)CC)nn3)CC2)n1 (stereo not given in full) 54.2%, Fc1ccc(CNc2ccc(N3CCN(Cc4ccccc4)CC3)cc2)cc1 7.97%, Cc1cc(SCC(=O)c2ccc(O)c(O)c2)nc2ccccc12 5.6%, COc1ccc(NC(=O)n2ncc3cc(Cl)ccc32)cc1OC 23.6%, COc1ccc(C(CNC(=O)c2cc3ccccc3cc2O)N2CCOCC2)cc1 (stereo not given) 18%, CC1CCCCN1Cc1c(O)ccc2c(=O)c(-c3nc4ccccc4s3)c(N)oc12 (stereo not given) 30.4%, CCN(CC)CCCC(C)NC(=O)c1c(NC(=O)c2ccccc2)sc2c1CCCC2 (stereo not given) 24.9%
